From PubChem
Pf growth 96h – P. falciparum growth inhibition at 96 hours; P. falciparum luciferase reporter growth, 96 h; Potency, µM (highest dose often 28.7 µM), without a hit: top-dose activity change, negative = inhibition, most hits filed as inhibitors; 320,000 compounds, 6.9% hits; AID 504834; also: % is scaled to controls: 0 for no effect and ±100 for the full control effect
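Readout is luminescence from an integrated firefly luciferase in P. falciparum. Red cells, 2% hematocrit and 0.05% parasitemia final, were cultured with compound through two parasite generations (96 hours) at 37 C, 5% CO2.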
VACV Venus inh – vaccinia inhibition (Venus reporter); Vaccinia virus Venus reporter expression, fluorescence; Potency, µM (highest dose often 36.5 µM), for the others: top-dose activity change, negative = inhibition, hits mostly inhibitors; 330,000 compounds, 0.46% hits; AID 720580; calls by dose curve; tested in A549 cells; also: % is scaled to controls: 0 for no effect and ±100 for the full control effect; nearly all actives have a fitted effect of over 30% in size
NS1 function inh – blocks influenza NS1 protein function; Potency, µM (top dose mostly 46.1 µM), for inactives: top-dose activity, positive = more growth; AID 2326; 270,000 compounds, 0.4% hits; calls by dose curve; also: actives are rising curves; nearly all actives have a fitted effect of over 50% in size
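Growth recovery, yeast-based: influenza A NS1 expressed in S. cerevisiae causes slow growth, and suppressors are detected by OD600. The parent strain without NS1 is used as positive control.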
VACV mCherry inh – vaccinia inhibition (mCherry reporter). 310,000 compounds, 0.63% hits. Potency, µM (highest dose often 36.5 µM), for the others: at the highest dose activity change, negative = inhibition, hits mostly inhibitors. Vaccinia virus mCherry reporter infection, fluorescence. AID 720579; calls by dose curve; tested in A549 cells; also: % is scaled to controls: 0 for no effect and ±100 for the full control effect; nearly all actives have a fitted effect of over 35% in size
Pf growth 48h – P. falciparum growth inhibition at 48 hours (one generation). P. falciparum luciferase growth in erythrocytes, 48 h. 310,000 compounds, 5.9% hits. Potency, µM (series often up to 28.7 µM), without a hit: top-dose activity change, negative = inhibition, actives largely listed as inhibitors; also: % is scaled to controls: 0 for no effect and ±100 for the full control effect
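Firefly luciferase activity from engineered P. falciparum reports growth; inhibitors lower the luminescent signal. Cultures contained 2% hematocrit erythrocytes at 0.1% final parasitemia.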
HCV inh – HCV inhibition; Potency, µM (top dose mostly 41.8 µM), inactives show top-dose activity change, negative = inhibition, usual class: inhibitors; AID 651820; Huh7.5.1 HCVcc-Cre infection, luciferase reporter, 44 h; 340,000 compounds, 3.4% hits; also: % is scaled to controls: 0 for no effect and ±100 for the full control effect
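Infectious HCVcc-Cre (~0.5 moi) was added to cells just after compound, with cells seeded 4 h earlier at 1,000 per well. Luciferase activity after 44 h culture reported infection; substrate was incubated 15 min at room temperature before reading.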
* = called active by the depositor; i = inactive; ? = inconclusive; / = no result shown; [ ] = remark or other dose. In the library only some 11% were active in any assay of this set; here they are far more common. Unless noted, calls follow the shape of the dose curve; as a rule, active = well fitted inhibition curve with a large enough effect; inconclusive = small, poorly fitted or top-dose-only effect, or another doubt; inactive = no such curve, though single readings can be large or run the other way. Potency is read from the fitted curve at half-maximal effect.

SMILES	Pf growth 96h	VACV Venus inh	NS1 function inh	VACV mCherry inh	Pf growth 48h	HCV inh
O=C(CSc1ncccn1)n1c2c(c3ccccc31)CCCC2	7%	-11%	-31%	i	39%	?
CC1CCCCN1CCCNC(=O)c1nn(C)c2c1CS(=O)(=O)c1ccccc1-2 (stereo not given)	12µM*	/	-7%	/	13%	7%
CCN(CC)C(=O)c1ccc(NC(=O)c2cccc(S(=O)(=O)N3CCN(Cc4ccccc4)CC3)c2)cc1	12µM*	?	/	-18%	10µM*	6.3µM*
Brc1ccc2[nH]c3c(N4CCc5ccccc5C4)ncnc3c2c1	/	/	-12%	/	1.7µM*	3.5µM*
O=C(NCc1ccccc1)c1csc(-c2cccnc2)n1	31%	-19%	-11%	i	9.3µM*	-8%
O=C1[C@@H]2Cc3c([nH]c4ccccc34)C(c3cccc([N+](=O)[O-])c3)N2C(=O)CN1C1CCN(Cc2ccccc2)CC1 (stereo not given in full)	15µM*	/	7%	/	9.3µM*	/
COc1cc2c(cc1OC)C(COc1ccc(F)cc1)N(C(=O)c1ccco1)CC2 (stereo not given)	?	/	-72%	/	12µM*	2%
CCCc1cc(-c2nc(N)ncc2-c2ccc3c(c2)OCCCO3)c(O)cc1OC	?	13µM*	20%	?	?	?
CC(=O)Nc1ccc(CN2CCN(CC(C)C)C(CCO)C2)cc1 (stereo not given)	?	-3%	-1%	-5%	6%	22%
O=C(Nc1ccccc1)c1ccc(CN2CCc3ccccc3C2)cc1	39%	-6%	/	i	-15%	?
CCc1ccccc1NC(=O)CNC(=O)c1cc(C2CC2)nc2c1cnn2C(C)C	-3%	/	/	/	?	?
O=C(Nc1c2c(nn1-c1ccc(F)cc1)CS(=O)(=O)C2)C1CCCC1	10µM*	/	-3%	/	4%	1%
Cc1ccccc1C(=O)NCCCNC(=O)c1cnccn1	?	-6%	-4%	33%	12%	10%
Oc1ccc(Nc2ncnc3scc(-c4ccccc4)c23)cc1	-14%	-29%	6%	0%	-24%	8.9µM*
CCOC(=O)c1cc2c(ccn2C)n1Cc1ccc(Cl)cc1	0%	/	-7%	/	13%	6%
CC1(C)C2CCC1(C)C(NC(=O)CCN1CCCCC1)C2 (stereo not given)	0.093µM*	-4%	3%	-18%	5%	-21%
C=CCOc1ccc(C(=O)Nc2ccccc2C(=O)NCc2cccnc2)cc1	12%	-23%	4%	-12%	12µM*	-28%
Cc1ccc(C(OCC(C)(C)C[N+](C)(C)C)c2ccccc2)cc1 (stereo not given)	?	-6%	/	i	1.3µM*	-8%
CCCn1c(SCC(=O)Nc2ccc(Cl)cn2)nnc1C1CC1	?	-15%	7%	i	10%	6%
O=C(c1cccs1)c1no[n+]([O-])c1C(=O)c1cccs1	-3%[5.75 µM]	?	-132%	i	47%	10µM*
CCOC(=O)c1c(NC(=O)COc2ncnc3sccc23)sc2c1CCC2	?	/	?	/	?	-27%
Oc1cccc(C(Nc2nccs2)c2ccc3cccnc3c2O)c1 (stereo not given)	?	?	/	16µM*	3.3µM*	?
CN(C)c1ccc(/C=N/NC(N)=S)cc1[N+](=O)[O-]	4%	4µM*	6%	3.5µM*	26%	9%
Cc1[nH][nH]c(=O)c1C(c1cc([N+](=O)[O-])ccc1O)c1c(C)[nH][nH]c1=O	125%	-2%	-6%	i	?	15%
Cc1cccc(C)c1OCc1cc(C(=O)N2CCC(C3CCCCC3)C2)no1 (stereo not given)	/	-9%	/	-7%	/	12%
SMILES	Pf growth 96h	VACV Venus inh	NS1 function inh	VACV mCherry inh	Pf growth 48h	HCV inh
CCC(=O)NC(c1cccs1)c1cc(Br)c2cccnc2c1O (stereo not given)	2.9µM*	/	/	/	0.93µM*	/
COc1ccc(-c2csc3ncnc(N4CCN(Cc5ccccc5)CC4)c23)cc1	6.6µM*	-16%	-9%	-14%	?	3%
Cc1c(CCO)sc[n+]1CC(=O)c1ccc(F)cc1	/	-18%	/	-1%	/	/
O=C(NCCO)c1cc2c([nH]c3ccccc32)c(-c2ccc(F)cc2)n1	15µM*	-13%	5%	-7%	?	11µM*
COc1cc(/C=C/C(=O)O)ccc1OS(=O)(=O)c1c(C)c(C)cc(C)c1C	-71%	/	/	/	10µM*	12%
Cc1ccc(-c2cc(C(F)F)n3ncc(C(=O)NN4CCCCC4)c3n2)cc1	23%	6%	5%	i	?	3%
CC(=O)Nc1cccc(NC(=O)C(=O)NCC(c2ccco2)N2CCc3ccccc3C2)c1 (stereo not given)	?	-10%	/	i	12µM*	?
NC(=O)c1cc(S(=O)(=O)NCCc2ccc(S(N)(=O)=O)cc2)cs1	-3%	/	-1%	/	9%	?
CCCc1cc(N2CCN(C(=O)c3ccco3)CC2)n2c(nc3ccccc32)c1C#N	/	-13%	-5%	i	12µM*	?
O=C(NNC(=O)C12CC3CC(CC(Cl)(C3)C1)C2)c1ccncc1	53%	-15%	/	-7%	35%	23%
CN(Cc1cccs1)C(=O)c1ccc(S(=O)(=O)NCc2ccco2)cc1	?	/	-9%	/	-2%	7%
CCOC(=O)N1CCN(CC(=O)Nc2ccc([N+](=O)[O-])cc2C(=O)Nc2ccccc2F)CC1	?	/	25%	/	12µM*	?
Cc1ccc(N(CC(=O)NCc2cccnc2)S(C)(=O)=O)cc1C	4.1µM*	-6%	5%	-14%	11%	3%
CCC(=NCCN1CCOCC1)c1c(O)n(-c2ccccc2C)c(=O)[nH]c1=O	-2%[5.75 µM]	-8%	-7%	-15%	9%	0%
Cc1ccc(C)c(-n2cc(CNC(C)Cn3cncn3)c(-c3ccccc3)n2)c1 (stereo not given)	?	-17%	1%	?	13µM*	-4%
